Bead autofluor – flagged as autofluorescent in microsphere protease counterscreen; compound autofluorescence counterscreen, microsphere flow cytometry; hits give high values; fluorescence intensity (concentration not given with the values); 3.1% of 360,000 active; in the data active means fluorescence intensity above about 16000; inconclusive means no clear call, values can overlap the other calls
BoNT F protease – blocks Botulinum neurotoxin F light chain protease | Multiplex microsphere protease cleavage assay, flow cytometry | inhibition, % at 10 µM | 0.22% of 360,000 active; in the data active means inhibition above about 35%, passing the limit was not always enough; inconclusive means no clear call, values can overlap the other calls; further: plate controls were buffer without enzyme for full effect and enzyme alone for no effect
Anthrax LF prot – inhibitors of Bacillus anthracis lethal factor protease | P15917 | multiplex microsphere protease cleavage assay, LF | inhibition, % at 10 µM | 0.12% of 360,000 active; further: plate controls were buffer without enzyme for full effect and enzyme alone for no effect
Target sequence (P15917 whole entry, looked up): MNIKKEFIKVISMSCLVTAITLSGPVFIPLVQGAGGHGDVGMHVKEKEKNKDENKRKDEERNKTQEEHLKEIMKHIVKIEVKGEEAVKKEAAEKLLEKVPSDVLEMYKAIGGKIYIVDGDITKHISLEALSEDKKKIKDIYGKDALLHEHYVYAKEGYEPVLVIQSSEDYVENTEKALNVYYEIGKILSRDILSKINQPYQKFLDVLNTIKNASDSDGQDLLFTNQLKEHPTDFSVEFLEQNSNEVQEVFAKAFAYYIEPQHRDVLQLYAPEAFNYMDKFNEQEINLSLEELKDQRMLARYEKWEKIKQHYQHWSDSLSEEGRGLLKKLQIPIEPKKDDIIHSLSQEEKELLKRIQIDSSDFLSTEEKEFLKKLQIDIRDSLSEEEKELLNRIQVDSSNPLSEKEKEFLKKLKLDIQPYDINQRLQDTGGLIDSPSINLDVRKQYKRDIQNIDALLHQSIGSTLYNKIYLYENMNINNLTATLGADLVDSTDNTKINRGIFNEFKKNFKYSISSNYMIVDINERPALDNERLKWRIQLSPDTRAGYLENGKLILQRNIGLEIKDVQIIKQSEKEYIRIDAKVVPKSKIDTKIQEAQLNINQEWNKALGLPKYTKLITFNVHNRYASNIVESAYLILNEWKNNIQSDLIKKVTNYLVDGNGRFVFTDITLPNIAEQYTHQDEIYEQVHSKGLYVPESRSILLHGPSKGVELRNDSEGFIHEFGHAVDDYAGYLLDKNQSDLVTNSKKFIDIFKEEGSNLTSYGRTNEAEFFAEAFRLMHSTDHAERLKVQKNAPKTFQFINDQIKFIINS
BoNT A protease – BoNT A light chain protease inhibition | multiplex microsphere protease substrate cleavage, flow cytometry | inhibition, % at 10 µM | 0.17% of 360,000 active | AID 588499; further: plate controls were buffer without enzyme for full effect and enzyme alone for no effect
BJeLR lethal – BJeLR cell viability loss; inhibition, % (no concentration beside the values); BJeLR (HRASV12) viability, CellTiter-Glo ATP luminescence, 48 h; AID 1554; 0.17% of 300,000 active; in the data active means inhibition above about 50%; inconclusive means no clear call, values can overlap the other calls
Starred values were filed as active, the others as inactive. Shown are actives, neighbours in structure and some others; about 3.5% of the full set was active somewhere. Unless noted, no stated cut-off is given here; in the data, active means inhibition above about 30%; inconclusive means no clear call, values can overlap the other calls; inactive means below that.

CC(C)C(=O)Nc1ccc2c(c1)nc(CCN1CCN(C)CC1)n2C was read as Bead autofluor 24142*, BoNT F protease -5, Anthrax LF prot -2, BoNT A protease -2 and BJeLR lethal -16.
For O=C(C1CC(c2ccc(F)cc2)=NO1)N1CCN(c2ccccc2)CC1 (stereo unspecified) the results were Bead autofluor 4612, BoNT F protease -8, Anthrax LF prot -2, BoNT A protease -1 and BJeLR lethal 3.
CCc1nnc(SCC(=O)Nc2ccc(N3CCOCC3)cc2)n1C was read as Bead autofluor 5851, BoNT F protease -3, Anthrax LF prot -2, BoNT A protease -1 and BJeLR lethal -9.
Nn1c(SCC(=O)Nc2ccc(Oc3ccccc3)cc2)nnc1C1CC1 was read as Bead autofluor 10756, BoNT F protease -9, Anthrax LF prot -2, BoNT A protease 0 and BJeLR lethal -2.
For CCN(CC)c1nc2ccccc2nc1-n1nc(C)cc1C the results were Bead autofluor 24280*, BoNT F protease 0, Anthrax LF prot -2, BoNT A protease inconclusive and BJeLR lethal 9.
`Fc1cnc(N2CCc3ccccc32)nc1N1CCc2ccccc21` gave Bead autofluor 16473*, BoNT F protease -2, Anthrax LF prot -2, BoNT A protease 0 and BJeLR lethal 2.
Screening Cc1cc(C)n(-c2nc(SCCN(C)C)c3c4c(sc3n2)CCCC4)n1 returned Bead autofluor 17751*, BoNT F protease -9, Anthrax LF prot -2, BoNT A protease -7 and BJeLR lethal 8.
Screening COc1ccc(C(=O)CC2OC(=O)c3ccccc32)cc1OC (stereo unspecified) returned Bead autofluor 21822*, BoNT F protease 0, Anthrax LF prot -2, BoNT A protease inconclusive and BJeLR lethal 10.
For Cc1ccc(-c2nnc(N3CCN(C(=O)COc4ccccc4)CC3)c3ccccc23)cc1 the results were Bead autofluor 16269*, BoNT F protease -2, Anthrax LF prot -4, BoNT A protease 1 and BJeLR lethal -5.
Cc1c(NC(=O)c2cc(-n3cnnc3)ccc2Cl)cccc1-c1nc2ccccc2s1 was read as Bead autofluor 22973*, BoNT F protease -3, Anthrax LF prot -2, BoNT A protease -1 and BJeLR lethal 12.
Screening CCc1cc(=O)oc2cc3oc(C)c(C)c3cc12 returned Bead autofluor 19139*, BoNT F protease 5, Anthrax LF prot 1, BoNT A protease inconclusive and BJeLR lethal -5.
Cc1ccccc1NC(=O)C1CCCN(C(=O)Nc2ccc(F)cc2)C1 (stereo unspecified) was read as Bead autofluor 5358, BoNT F protease -2, Anthrax LF prot -1, BoNT A protease 1 and BJeLR lethal -1.
OC(c1ccc(F)cc1)c1nc(-c2cccc(F)c2)cs1 (stereo unspecified) was read as Bead autofluor 3390, BoNT F protease -6, Anthrax LF prot 1 and BoNT A protease 0.
Screening Cc1c(C(=O)NNC(=S)NCc2ccc(Cl)cc2)oc2ccccc12 returned Bead autofluor 5589, BoNT F protease -7, Anthrax LF prot -2, BoNT A protease -2 and BJeLR lethal 5.
`CCOc1cc(CN2CCN(c3cccc(C(F)(F)F)c3)CC2)ccc1O` gave Bead autofluor 20233*, BoNT F protease -1, Anthrax LF prot -3, BoNT A protease 1 and BJeLR lethal 3.
CC(C)C[C@@H](COCc1cccc(Cl)c1)N1CCN(C(=O)c2ccc(C(F)(F)F)cc2)CCC1=O was read as Bead autofluor 6134, BoNT F protease -8, Anthrax LF prot -3 and BoNT A protease 0.
For COc1ccccc1NC(=O)Nc1ccc2c(c1)OCCO2 the results were Bead autofluor 9310, BoNT F protease -4, Anthrax LF prot -4, BoNT A protease 0 and BJeLR lethal 5.
CCC(c1nc2ccccc2c(=O)n1CCN1CCOCC1)N1C(=O)c2ccccc2C1=O (stereo unspecified) was read as Bead autofluor 20159*, BoNT F protease -3, Anthrax LF prot -4, BoNT A protease -1 and BJeLR lethal 8.
Cc1ccc(N2CC(C(=O)Nc3nccs3)CC2=O)cc1Cl (stereo unspecified) was read as Bead autofluor 23923*, BoNT F protease -1, Anthrax LF prot 1, BoNT A protease -2 and BJeLR lethal -2.
CCCn1c(=O)n(C)c(=O)c2c(SC(C)C(=O)NCC3CCCO3)nc(CC(C)C)nc21 (stereo unspecified) was read as Bead autofluor 5514, BoNT F protease -8, Anthrax LF prot -10, BoNT A protease -2 and BJeLR lethal 8.
Cc1cc2oc3c(c(=O)c2cc1C)C(c1cccc(Br)c1)N(Cc1ccco1)C3=O (stereo unspecified) was read as Bead autofluor 2845, BoNT F protease -1, Anthrax LF prot 0, BoNT A protease 0 and BJeLR lethal 4.
For Cn1nc(-c2ccccc2)c(C(O)c2ccc(Cl)cc2)c1Cl (stereo unspecified) the results were Bead autofluor 24423*, BoNT F protease -2, Anthrax LF prot -1, BoNT A protease -1 and BJeLR lethal 0.
O=C(/C=C/[C@H]1O[C@@H](n2ccc(=O)[nH]c2=O)[C@H](O)[C@@H]1O)NCC1CCCO1 (stereo partly specified) was read as Bead autofluor 4429, BoNT F protease -3, Anthrax LF prot 4 and BoNT A protease 0.
`Cc1ccc(Nc2nc(C(=O)NCc3ccco3)cs2)cc1` gave Bead autofluor 21266*, BoNT F protease -5, Anthrax LF prot -2, BoNT A protease -5 and BJeLR lethal -7.
Cc1cc(/C=N/NC(=O)c2cccs2)c(C)n1-c1ccccc1 was read as Bead autofluor 4249, BoNT F protease -20, Anthrax LF prot -4, BoNT A protease 0 and BJeLR lethal 8.
Screening C=CCn1cc(C(=O)NCCCOCC)c(=O)c2cc(S(=O)(=O)N(CC)CC)ccc21 returned Bead autofluor 23558*, BoNT F protease 2, Anthrax LF prot 0, BoNT A protease 0 and BJeLR lethal 5.
CC(C)COC(=O)N(C)C[C@@H]1OCc2cnnn2CCCC(=O)N([C@@H](C)CO)C[C@H]1C was read as Bead autofluor 3392, BoNT F protease 2, Anthrax LF prot 0 and BoNT A protease 0.
`CC(C)CNC(=O)C(=O)NNC(=O)C1CCCCC1` gave Bead autofluor 21511*, BoNT F protease -3, Anthrax LF prot 0, BoNT A protease -5 and BJeLR lethal 4.
`CSc1nnc(-c2cnccn2)n1C` gave Bead autofluor 23864*, BoNT F protease -5, Anthrax LF prot 0, BoNT A protease -1 and BJeLR lethal 3.
`O=C1NC[C@@H](CCCCN2C[C@H](Cc3ccc(O)cc3)N(Cc3ccccc3)C(=O)C2=O)N(CCC2CCCCC2)C1=O` gave Bead autofluor 5878, BoNT F protease 0, Anthrax LF prot -6 and BoNT A protease 0.
Screening CN(C)CCn1c2ccccc2c2nc3ccc([N+](=O)[O-])cc3cc21 returned Bead autofluor 3314, BoNT F protease inconclusive, Anthrax LF prot 4, BoNT A protease 1 and BJeLR lethal 1.
`COC(=O)NC1CSCC1OC(=O)CN1C(=O)c2ccccc2C1=O` (stereo unspecified) gave Bead autofluor 20984*, BoNT F protease -2, Anthrax LF prot -1, BoNT A protease -2 and BJeLR lethal -1.
